Bioassay records: PubChem BioAssay, University of Kansas High Throughput Screening Laboratory
mHTT CaM bind – disrupts binding of mutant huntingtin to calmodulin. P42858. AlphaScreen His-mHTT/GST-CaM binding, luminescence. inhibition, % at 15 µM. hit rate 3.6% among 190,000. AID 1671202
Pf apPOL inh – Pf-apPOL DNA polymerase inhibition. AID 1794808. inhibition, % at 10 µM. hit rate 0.25% among 210,000. Recombinant Pf-apPOL, molecular beacon fluorescence, 1.5 h
Each line names hits and unclear results; the compound was inactive in the other large screens; ! = not confirmed by another sample. Shown is part of a subset that was picked to be rich in hits. No stated cut-off is given here; in the data, active means inhibition above about 50%; inactive means the rest.

COc1ccc(N2C(=O)CC(Sc3nc4ccccc4s3)C2=O)cc1 (centres undefined)	none
COc1ccc(Nc2ncc3c(n2)CCN(Cc2ccccc2OC)C3)cc1	none
CCN(Cc1cc(-c2ccc(C)c(C)c2)on1)C(=O)C(C)C	none
Cc1cc(C)cc(NC(=O)Nc2ccc3c(c2)N(S(C)(=O)=O)CC3)c1	none
O=C(Nc1nnc(C2CC2)o1)c1ccc(S(=O)(=O)N2CCCc3ccccc32)cc1	mHTT CaM bind 67!
O=C(O)c1cc([N+](=O)[O-])c(C(=O)O)cc1Oc1cc(Cl)c(Cl)cc1Cl	none
OCCCNc1nc(-c2ccccc2Cl)c2cc(Br)ccc2n1	mHTT CaM bind 51
COc1ccc(C2CC(c3c(C)cc(C)[nH]c3=O)=NN2c2ccccc2)cc1 (centres undefined)	none
Cc1ccc(N2C(=O)C3N=NN(c4ccccc4)C3C2=O)cc1Cl (centres undefined)	none
Cn1nc(C(=O)NCc2ccc(F)cc2)c2c1CCN(C(=O)C1CCC1)C2	none
CC1Cc2c(NC(=O)c3ccc(Br)o3)nn(C)c2NC1=O (centres undefined)	mHTT CaM bind 52.5
CN(Cc1ccccc1)C(=O)C1CC(=O)N(CCc2c[nH]c3ccc(Cl)cc23)C1 (centres undefined)	mHTT CaM bind 61.7
COCCN(CC1(C)CCOCC1)C(=O)C(C)Oc1ccccc1 (centres undefined)	none
COc1cccc(/C=C2/C(=O)N(c3ccc(Cl)c(Cl)c3)N=C2C)c1O	mHTT CaM bind 60
O=C(c1cc(Br)ccc1Cl)N1CCN(c2ccccc2)CC1	none
COc1ccc(OC)c(/C=C2\N=C(c3cc(OC)c(OC)c(OC)c3)OC2=O)c1	none
O=C(c1ccc(Cn2cncn2)cc1)N1CCN(c2ccc(Cl)cc2)CC1	none
COc1ccc(Br)cc1CN(CCc1ccc2c(c1)OCO2)Cc1cccnc1	mHTT CaM bind 57
O=C1CC(c2ccccc2)CC2=C1C(c1ccc(Cl)cc1)C1=C(N2)c2ccccc2C1=O (centres undefined)	none
COc1ccc2nc(NC(=O)C3CC(=O)N(c4cccc(NC(C)=O)c4)C3)sc2c1 (centres undefined)	none
COc1ccc(-c2cc(C(=O)N3CCC(Cc4ccccc4)CC3)no2)cc1	none
CCN(CC)CCC(c1ccc(N(C)C)cc1)c1c(OC)cc(OC)c2c1OC(=O)CC2c1ccc(N(C)C)cc1 (centres undefined)	mHTT CaM bind 101
Cc1c(Cl)cccc1N1C(=O)CSC12C(=O)Nc1ccccc12 (centres undefined)	none
CCOc1ccc(C(=O)N2CCCC2c2nc(-c3ccc(OC)cc3)no2)cc1 (centres undefined)	none
COc1ccc2[nH]cc(CCN3CC(C(=O)Nc4ccc(C)c(Cl)c4)CC3=O)c2c1 (centres undefined)	mHTT CaM bind 74.6
Cn1nc(C(=O)NCc2ccc(F)cc2)c2c1CCN(C(=O)c1ccc(Cl)cc1)C2	none
Clc1cc(-c2ccccn2)nc(-c2ccccn2)c1	mHTT CaM bind 75.5 (no result: Pf apPOL inh)
COc1ccc(-c2ccc(SCC(=O)Nc3cccc([N+](=O)[O-])c3)nn2)cc1OC	none
Cc1ccccc1CNC(=O)C1(C)CCCN(S(=O)(=O)c2cccc(Cl)c2C)C1 (centres undefined)	mHTT CaM bind 61
COc1ccc(/C=C/C(=O)Nc2ccc3nc(N4CCN(C)CC4)cc(C)c3c2)cc1OC	mHTT CaM bind 51
CCCCN(C)CCCNC(=O)C1CCCN(c2nc3ccc(OC)cc3s2)C1 (centres undefined)	none
Cc1ccc(-c2ccc(C(=O)Nc3cc(F)cc(F)c3)cn2)cc1	none
O=C1OCCN1C(=O)[C@H]1[C@H](c2ccc(Cl)cc2)C(c2ccccc2)=NN1c1ccc(Br)cc1	mHTT CaM bind 64.6
O=C(Nc1ccc(I)cc1Cl)c1ccc2c(c1)OCCO2	none
OC(C#CC1(O)CCCCC1)c1ccco1 (centres undefined)	none (no result: Pf apPOL inh)
O=C(CSc1ccccc1)N1CCOCC1	none
N=C1S/C(=C\c2ccc(-c3ccccc3F)o2)C(=O)N1c1nccs1	none
CC1(C)CC(=O)C2=C(C1)N=C1c3ccccc3C(=O)C1C2c1cc(Br)ccc1O (centres undefined)	mHTT CaM bind 59
O=C(NC(/C=C/c1ccccc1)c1cc([N+](=O)[O-])c2cccnc2c1O)C1CCCCC1 (centres undefined)	none
Oc1ccc(-c2csc(-c3c[nH]c4ccccc34)n2)cc1O	mHTT CaM bind 99
CCc1csc(-c2ccc(N3CCN(C(=O)c4ccc(C)cc4)CC3)nc2)n1	none
COc1ccc(C2/C=C\CN(C(=O)Nc3ccc(C(F)(F)F)cc3)CC(=O)N2Cc2ccc(F)cc2)cc1 (centres undefined)	mHTT CaM bind 58.6
O=C(C1CCCO1)N1CCc2[nH]nc(-c3ccc(F)cc3)c2C1 (centres undefined)	none
Cc1ccc(S(=O)(=O)Nc2cc(C)c(O)c(Cl)c2C(C)C)cc1	none
CCOC(=O)CNC(=O)NCCC1CCN(S(=O)(=O)c2ccccc2)CC1	none
O=c1cc(-c2ccccc2Cl)oc2ccc([N+](=O)[O-])c(O)c12	none
Cc1ccc(NCN2C(=O)C3CC=C(Cl)CC3C2=O)cc1 (centres undefined)	mHTT CaM bind 64
O=C(Nc1nc(C(=O)N2CCN(c3cccc(C(F)(F)F)c3)CC2)co1)C1CC1	none
COc1ccc(C=Nc2c(-c3ccc(O)c(OC)c3)nc3ccccn23)cc1O	none
CCc1noc(-c2cccn2Cc2cccc(C#N)c2)n1	none
N=C1S/C(=C\c2ccc(-c3ccc(Cl)c(C(=O)O)c3)o2)C(=O)N1c1nccs1	mHTT CaM bind 99
COCC(=O)Nc1nn(C)c2c1CC(C)C(=O)N2 (centres undefined)	none
COc1c(Br)cc(Br)cc1/C=C1/C(=O)N(c2ccccc2)N=C1C	mHTT CaM bind 69
CC1CCN(CC(O)COC(C)(C)C)CC1 (centres undefined)	none
COc1cc(N2CN=c3s/c(=C\c4ccccc4)c(=O)n3C2)cc(OC)c1OC	none
COc1ccc(-c2cc(-c3c(O)c(OC)c4occc4c3OC)[nH]n2)cc1OC	mHTT CaM bind 85.8
CCC(=O)NCCc1csc(C2CCCN(C(=O)c3cccc(C#N)c3)C2)n1 (centres undefined)	none
COc1ccccc1-c1noc(C2CCCN2C(=O)Nc2ccc(F)cc2)n1 (centres undefined)	none
O=C(CSc1nnc(-c2cccnc2)n1-c1ccccc1)N1CCCC1	none
CCCCCc1cc(=O)oc2c(C(CCN3CCCCC3)c3ccc(OC)cc3)c(OC)cc(OC)c12 (centres undefined)	mHTT CaM bind 100
COCCCNC(=O)C1(C)CCC(=O)N1c1cc(Cl)c(OC)cc1OC (centres undefined)	none
C1CCN(C2CCN(C3CC4CCC3C4)CC2)CC1 (centres undefined)	none
c1csc(-c2nnc(C3CCCCC3)o2)c1	none (no result: Pf apPOL inh)
COc1ccc(CNc2ccc3cn[nH]c3c2)cc1Br	mHTT CaM bind 70.7
COc1ccc(N2C=C(C#N)S(=O)(=O)c3ccc(Cl)cc32)c(C)c1	none
Cc1ccccc1C(=O)NCc1cnn2ccccc12	none
CCC1=NN(C(=O)c2ccc(C)cc2)C(O)(c2ccc(Br)cc2)C1 (centres undefined)	mHTT CaM bind 70.0
Cc1nc2c(C(=O)NCCc3ccccc3)cnn2c(C)c1Cc1ccccc1F	mHTT CaM bind 70.0
C=CCc1cc(OC)ccc1OCC(O)CN1CCN(c2ccc(OC)cc2)CC1 (centres undefined)	mHTT CaM bind 50!
CCCC(=O)Nc1ccc2ncnc(N3CCCCC3)c2c1	none
COC(=O)C1=C(N)Oc2c(oc(CO)cc2=O)C1c1ccc(Cl)c(Cl)c1 (centres undefined)	mHTT CaM bind 70
N#CC1=C(N)Oc2n[nH]c(-c3ccccc3)c2C12C(=O)Nc1ccccc12 (centres undefined)	none
COc1ccc(C2Sc3ccccc3NC3=C2C(=O)c2ccccc23)cc1OC (centres undefined)	mHTT CaM bind 69
CC(Cc1cccs1)NC(=O)NCc1cccc2ccccc12 (centres undefined)	none
O=C(NCCC1=CCCCC1)C(=O)Nc1ccc(OC(F)(F)F)cc1	none
O=C(Nc1ccc(NC(=O)c2ccc(Br)o2)cc1)c1ccccc1	none
